Laboratory results: PubChem BioAssay (NCATS)
Results filed as inconclusive are left out. Calls of active or inactive are those of the source. Unless noted, calls come from the whole dose curve; as a rule, active = well fitted curve in the direction sought with a large enough effect; inconclusive = small, poorly fitted or top-dose-only effect, or another doubt; inactive = no such curve, though single readings can be large; an effect the other way counts as inactive or inconclusive.

Each compound was assayed against Peptidyl-prolyl cis-trans isomerase NIMA-interacting 1 (Homo sapiens) (UniProt Q13526) (assay: qHTS Validation Assay to Find Inhibitors of Pin1 (AID 504536; active = well fitted inhibition curve with a large enough effect in the polarisation, with a control signal flat, not every such curve was filed as active; the % refers to the polarisation;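 note: 0% = full Pin1 enzyme wells and -100% = no-enzyme wells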)). Conditions: Pin1 fluorescence polarization peptide binding assay; series mostly up to 57.5 µM; activity, negative = inhibition: at the top concentration.
Method in brief: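 Fluorescence polarization competition: compounds (titration) displace HiFluor-488-labeled Pin1-1b peptide from Pin1 (0.3 uM final) in pH 7.5 HEPES buffer with DTT, 10 min at room temperature; %Activity normalized to no-enzyme wells, curves fitted.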

Sequence of Peptidyl-prolyl cis-trans isomerase NIMA-interacting 1 (Homo sapiens) (Q13526 whole entry, looked up): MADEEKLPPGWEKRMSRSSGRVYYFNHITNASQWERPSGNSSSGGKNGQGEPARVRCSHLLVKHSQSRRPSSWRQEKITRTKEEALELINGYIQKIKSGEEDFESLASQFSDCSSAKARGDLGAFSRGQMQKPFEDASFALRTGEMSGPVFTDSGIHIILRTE

| Compound | activity, negative = inhibition |
| --- | --- |
| NC1CCN(O)C1=O (centres undefined) | -2.25% (inactive) |
| O=c1ccn([C@@H]2O[C@H](COP(=O)(O)OP(=O)(O)O)[C@@H](O)[C@H]2O)c(=O)[nH]1 | 0.475% (inactive) |
| OCC1NCC(O)C(O)C1O (centres undefined) | -13.9% (inactive) |
| COC(=O)C(N)Cc1ccc(Cl)cc1 (centres undefined) | -1.27% (inactive) |
| CSC(N)=NCCC[C@H](N)C(=O)O | 2.06% (inactive) |
| COc1cc(CC(=O)O)ccc1O | 0.683% (inactive) |
| COc1cc(N)c(Cl)cc1C(=O)OCCN1CCCCC1 | 1.18% (inactive) |
| NCCCNCCCCNCCCN | 14.4% (inactive) |
| O=c1oc(Cl)c(Cl)c2ccccc12 | 8.04% (inactive) |
| Cn1cc(C(=O)OCC2CCN(CCNS(C)(=O)=O)CC2)c2ccccc21 | 4% (inactive) |
| CC(C)(CO)Cc1cc(C(C)(C)C)c(O)c(C(C)(C)C)c1 | -0.957% (inactive) |

Each compound was assayed against Phosphoglycerate kinase, glycosomal (Trypanosoma brucei brucei) (UniProt P07378) (assay: qHTS Validation Assay to Find Inhibitors of Phosphoglycerate Kinase (AID 504547;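 note: control wells lack PGK and mark full inhibition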)). Conditions: enzymatic PGK inhibition, coupled luminescence read-out; series mostly up to 57.5 µM; activity, negative = inhibition: at the top concentration.
Method in brief: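 Inhibition of the enzyme is judged by a Kinase-Glo Plus luminescent signal following a one-hour incubation at room temperature. Because 1,3-BPG is unstable, it is made in situ by GAPDH at 100nM final; no-PGK wells define the baseline.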

Sequence of Phosphoglycerate kinase, glycosomal (Trypanosoma brucei brucei) (P07378 whole entry, looked up): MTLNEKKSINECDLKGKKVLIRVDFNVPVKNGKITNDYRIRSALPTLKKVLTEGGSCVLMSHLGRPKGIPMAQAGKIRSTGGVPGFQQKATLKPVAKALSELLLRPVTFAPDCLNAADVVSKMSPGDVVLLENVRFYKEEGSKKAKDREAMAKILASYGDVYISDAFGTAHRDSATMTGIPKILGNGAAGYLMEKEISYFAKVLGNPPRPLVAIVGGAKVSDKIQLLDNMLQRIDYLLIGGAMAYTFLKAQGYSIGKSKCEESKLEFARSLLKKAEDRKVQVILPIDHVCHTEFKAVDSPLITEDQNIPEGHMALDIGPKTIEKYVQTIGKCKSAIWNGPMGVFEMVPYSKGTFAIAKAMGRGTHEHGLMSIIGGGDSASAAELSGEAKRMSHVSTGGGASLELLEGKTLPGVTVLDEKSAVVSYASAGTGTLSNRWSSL

| Compound | activity, negative = inhibition |
| --- | --- |
| NC/C=C\C(=O)O | 3.24% (inactive) |
| Cc1cccc(C2CN(C)CCc3c2cc(O)c(O)c3Cl)c1 (centres undefined) | 3.3% (inactive) |
| O=C(O)c1ccccc1Nc1cccc(OCc2ccc3ccccc3n2)c1 | 8.16% (inactive) |
| NCCS(=O)O | 0.0634% (inactive) |
| NC1C=CC=C(C(=O)O)C1 (centres undefined) | -4.97% (inactive) |
| NCCNS(=O)(=O)c1cccc2c(Cl)cccc12 | 11.2% (inactive) |
| Nc1ccc(-c2nc3ccc(-c4nc5ccc(N)cc5[nH]4)cc3[nH]2)cc1 | 4.85% (inactive) |
| Oc1cc2c(cc1O)C(c1ccccc1)CNCC2 (centres undefined) | 7.51% (inactive) |
| CC1=C(C(=O)O)N2C(=O)[C@@H](NC(=O)C(N)C3=CCC=CC3)[C@H]2SC1 (some centres undefined) | 11% (inactive) |
| CCCCS(=N)(=O)CC[C@H](N)C(=O)O (some centres undefined) | 1.62% (inactive) |
| CSC(=N)N | 6.97% (inactive) |
| O=C(O)C1CCCNC1 (centres undefined) | -0.353% (inactive) |
| O=C1C2C=CC=CC2=NC(=S)N1CCN1CCC(=C(c2ccc(F)cc2)c2ccc(F)cc2)CC1 (centres undefined) | 12.9% (inactive) |
| OC[C@H]1O[C@@H](n2cnc3cncnc32)[C@H](O)[C@@H]1O | 7.79% (inactive) |
| OCC1NCC(O)C(O)C1O (centres undefined) | 5.31% (inactive) |
| CSC(N)=NCCC[C@H](N)C(=O)O | 5.14% (inactive) |
| CN1C2CCC1CC(OC(c1ccccc1)c1ccccc1)C2 (centres undefined) | 6.15% (inactive) |
| COc1cc(N)c(Cl)cc1C(=O)OCCN1CCCCC1 | 8.35% (inactive) |
| NCCCNCCCCNCCCN | 9.77% (inactive) |
| O=c1oc(Cl)c(Cl)c2ccccc12 | 8.7% (inactive) |
| CC(C)(CO)Cc1cc(C(C)(C)C)c(O)c(C(C)(C)C)c1 | 0.35% (inactive) |

These compounds were tested against phosphoglycerate mutase (Leishmania major) (UniProt Q4Q090) (assay: qHTS Validation Assay to Find Inhibitors of Phosphoglycerate Mutase (AID 504548;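 note: end-point luminescence from Kinase-GloPlus after the PGAM reaction; % is set by controls: 0 for no effect and ±100 for the full control effect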)). Conditions: biochemical enzyme activity; Potency: inhibition qHTS; series mostly up to 57.5 µM; activity change, negative = inhibition: at the top concentration.
Method in brief: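 Inhibition of L. major PGAM was assessed by Kinase-GloPlus luminescence following a 45-minute room-temperature reaction with enzyme at 1.25nM final.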

Sequence of phosphoglycerate mutase (Leishmania major) (Q4Q090 1-553): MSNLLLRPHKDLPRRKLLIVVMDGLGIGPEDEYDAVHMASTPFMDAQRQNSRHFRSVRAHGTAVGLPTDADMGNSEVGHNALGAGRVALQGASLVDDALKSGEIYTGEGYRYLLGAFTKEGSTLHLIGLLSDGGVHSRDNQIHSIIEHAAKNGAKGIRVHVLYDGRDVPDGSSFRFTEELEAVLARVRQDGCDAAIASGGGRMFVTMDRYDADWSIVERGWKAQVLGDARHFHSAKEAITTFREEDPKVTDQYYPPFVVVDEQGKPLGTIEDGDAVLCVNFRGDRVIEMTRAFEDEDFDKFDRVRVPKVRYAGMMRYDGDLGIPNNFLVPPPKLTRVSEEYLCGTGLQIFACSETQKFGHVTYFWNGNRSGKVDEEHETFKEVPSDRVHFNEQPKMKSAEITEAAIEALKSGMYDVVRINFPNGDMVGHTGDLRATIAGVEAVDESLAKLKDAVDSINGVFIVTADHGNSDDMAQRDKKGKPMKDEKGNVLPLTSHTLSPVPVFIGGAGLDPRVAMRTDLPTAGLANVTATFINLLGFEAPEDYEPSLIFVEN

| Compound | activity change, negative = inhibition |
| --- | --- |
| N#CC(C#N)=C(N)/C(C#N)=C/c1ccc(O)cc1 | 4.87% (inactive) |
| C=CC1(C)CC(=O)C2(O)C(C)(O1)C(OC(C)=O)C(O)C1C(C)(C)CCC(O)C12C (centres undefined) | 2.46% (inactive) |
| Nc1ncnc2c1ncn2C1CCCC1 | 11.1% (inactive) |
| Cc1cccc(C2CN(C)CCc3c2cc(O)c(O)c3Cl)c1 (centres undefined) | 5.26% (inactive) |
| OC[C@H]1NC[C@@H](O)[C@@H]1O | -0.338% (inactive) |
| Nc1ccc(N2C(=O)c3ccccc3C2=O)c(Cl)c1 | 12.4% (inactive) |
| CCCCOc1cc(CC2CNC(=O)N2)ccc1OC (centres undefined) | -5.49% (inactive) |
| O=[N+]([O-])c1cccc2cn[nH]c12 | -3.24% (inactive) |
| Cn1ccnc1 | 0.0672% (inactive) |
| O=C(O)C1CCNCC1 | -9.99% (inactive) |
| CC1=C(C(=O)O)N2C(=O)[C@@H](NC(=O)C(N)C3=CCC=CC3)[C@H]2SC1 (some centres undefined) | 6.85% (inactive) |
| CC(=O)[C@H]1CCC2C3CC=C4C[C@@H](OS(=O)(=O)O)CC[C@]4(C)C3CC[C@@]21C (some centres undefined) | 8.21% (inactive) |
| NC1CCN(O)C1=O (centres undefined) | -6.67% (inactive) |
| COC(=O)C(N)Cc1ccc(Cl)cc1 (centres undefined) | -1.11% (inactive) |
| CN1C2CCC1CC(OC(c1ccccc1)c1ccccc1)C2 (centres undefined) | -2.14% (inactive) |
| COc1cc(CC(=O)O)ccc1O | 12.4% (inactive) |
| Cn1cc(C(=O)OCC2CCN(CCNS(C)(=O)=O)CC2)c2ccccc21 | 4.33% (inactive) |
